Results from PubChem BioAssay (Tox21).
Results filed as inconclusive are left out. Activity calls are given as the source filed them. Unless noted, the call rests on the fitted dose curve.

Experiments:
[1] = target: Peroxisome proliferator-activated receptor delta (Homo sapiens) (UniProt Q03181); assay: qHTS assay to identify small molecule agonists of the peroxisome proliferator-activated receptor delta (PPARd) signaling pathway (AID 743212); further: on the % scale 0 is the no-effect control and ±100 the full control effect
Peroxisome proliferator-activated receptor delta (Homo sapiens), sequence (Q03181 whole entry, looked up): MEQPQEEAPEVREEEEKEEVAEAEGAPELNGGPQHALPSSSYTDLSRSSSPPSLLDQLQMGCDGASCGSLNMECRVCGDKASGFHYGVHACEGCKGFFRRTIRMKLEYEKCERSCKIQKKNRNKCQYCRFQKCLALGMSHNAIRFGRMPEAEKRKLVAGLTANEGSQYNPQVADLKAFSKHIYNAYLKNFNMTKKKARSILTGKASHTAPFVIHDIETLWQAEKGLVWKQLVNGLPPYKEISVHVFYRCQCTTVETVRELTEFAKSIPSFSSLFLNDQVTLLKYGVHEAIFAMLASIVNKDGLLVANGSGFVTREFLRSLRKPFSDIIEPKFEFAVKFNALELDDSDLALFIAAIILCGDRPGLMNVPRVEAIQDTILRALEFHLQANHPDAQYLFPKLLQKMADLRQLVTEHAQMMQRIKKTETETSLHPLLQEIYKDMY
Summary of the method: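 GeneBLAzer PPARd UAS-bla HEK293H cells (beta-lactamase reporter under UAS control), plated and rested 5 h at 37 C, then exposed to compounds in DMSO at 37 C; LiveBLAzer B/G FRET substrate added, 2 h room temperature, fluorescence read.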

[2] = qHTS assay to identify small molecule antagonists of the peroxisome proliferator-activated receptor delta (PPARd) signaling pathway - cell viability counter screen (AID 743213; active means well fitted curve in the direction sought with a large enough effect in the repeat runs; an effect the other way counts as inactive or inconclusive; further: on the % scale 0 is the no-effect control and ±100 the full control effect; nearly all actives have a fitted effect of over 50% in size)
Summary of the method: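 Cytotoxicity counter screen: CellTiter-Glo luminescence read 30 min after addition, in the same wells as the reporter assay. There, PPARd UAS-bla HEK293H cells (3000/well) were treated 17 h at 37 C with compound and 300 nM L165041.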

[3] = target: Peroxisome proliferator-activated receptor delta (Homo sapiens) (UniProt Q03181); assay: qHTS assay to identify small molecule antagonists of the peroxisome proliferator-activated receptor delta (PPARd) signaling pathway (AID 743215; active means well fitted inhibition curve with a large enough effect in the signal ratio in the repeat runs, not every such curve was filed as active; the % refers to the signal ratio;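 further: cells stimulated with agonist L165041 at 300 nM final during compound exposure; series mostly up to about 62 µM; on the % scale 0 is the no-effect control and ±100 the full control effect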)
Summary of the method: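 HEK293H UAS-bla, PPARd; agonist L165041 300 nM final with cpd in DMSO; 37 C 17 h; FRET substrate, RT 2 h; fluorescence intensity.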

[4] = target: Bile acid receptor (Homo sapiens) (UniProt Q96RI1); assay: qHTS assay to identify small molecule antagonists of the farnesoid-X-receptor (FXR) signaling pathway (AID 743217; active means well fitted inhibition curve with a large enough effect in the signal ratio in the repeat runs, not every such curve was filed as active; the % refers to the signal ratio; further: on the % scale 0 is the no-effect control and ±100 the full control effect)
Bile acid receptor (Homo sapiens), sequence (Q96RI1 whole entry, looked up): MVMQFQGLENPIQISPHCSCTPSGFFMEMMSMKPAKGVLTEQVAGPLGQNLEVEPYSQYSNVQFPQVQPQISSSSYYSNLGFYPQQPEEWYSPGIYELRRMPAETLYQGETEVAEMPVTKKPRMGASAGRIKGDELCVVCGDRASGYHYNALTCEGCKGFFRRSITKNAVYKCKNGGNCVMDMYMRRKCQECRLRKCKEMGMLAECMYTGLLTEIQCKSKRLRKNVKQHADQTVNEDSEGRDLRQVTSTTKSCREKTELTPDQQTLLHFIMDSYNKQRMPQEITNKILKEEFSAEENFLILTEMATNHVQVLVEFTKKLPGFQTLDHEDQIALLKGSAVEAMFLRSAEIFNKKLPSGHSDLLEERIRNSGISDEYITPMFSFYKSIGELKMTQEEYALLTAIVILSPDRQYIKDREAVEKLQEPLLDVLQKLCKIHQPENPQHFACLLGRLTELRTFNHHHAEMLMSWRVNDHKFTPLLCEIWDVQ
Summary of the method: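 GeneBLAzer FXR-UAS-bla HEK 293T, CDCA-stimulated (50 uM final). Compound treatment 16 h, 37 °C. Detection: beta-lactamase cleavage of B/G FRET substrate, fluorescence.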

[5] = target: Bile acid receptor (Homo sapiens) (UniProt Q96RI1); assay: qHTS assay to identify small molecule agonists of the farnesoid-X-receptor (FXR) signaling pathway (AID 743220; active means well fitted activation curve with a large enough effect in the signal ratio in the repeat runs, not every such curve was filed as active; the % refers to the signal ratio; further: on the % scale 0 is the no-effect control and ±100 the full control effect)
Summary of the method: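 Beta-lactamase reporter under UAS control in GeneBLAzer FXR HEK 293T cells (5000/well) measured with LiveBLAzer FRET substrate after 2 h at room temperature. Compound exposure lasted 16 h at 37C.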

[6] = qHTS assay to identify small molecule antagonists of the farnesoid-X-receptor (FXR) signaling pathway - cell viability counter screen (AID 743221; active means well fitted cell-killing curve with a large enough effect in the repeat runs, not every such curve was filed as active; further: on the % scale 0 is the no-effect control and ±100 the full control effect; nearly all actives have a fitted effect of over 50% in size)
Summary of the method: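 Here viability was scored by luminescence after CellTiter-Glo addition to wells already read for beta-lactamase. Prior treatment: compound plus CDCA (50 uM final), 16 h, 37 C, HEK 293T FXR-bla cells.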

[7] = target: Vitamin D3 receptor (Homo sapiens) (UniProt P11473); assay: qHTS assay to identify small molecule agonists of the vitamin D receptor (VDR) signaling pathway (AID 743222); further: on the % scale 0 is the no-effect control and ±100 the full control effect
Vitamin D3 receptor (Homo sapiens), sequence (P11473 whole entry, looked up): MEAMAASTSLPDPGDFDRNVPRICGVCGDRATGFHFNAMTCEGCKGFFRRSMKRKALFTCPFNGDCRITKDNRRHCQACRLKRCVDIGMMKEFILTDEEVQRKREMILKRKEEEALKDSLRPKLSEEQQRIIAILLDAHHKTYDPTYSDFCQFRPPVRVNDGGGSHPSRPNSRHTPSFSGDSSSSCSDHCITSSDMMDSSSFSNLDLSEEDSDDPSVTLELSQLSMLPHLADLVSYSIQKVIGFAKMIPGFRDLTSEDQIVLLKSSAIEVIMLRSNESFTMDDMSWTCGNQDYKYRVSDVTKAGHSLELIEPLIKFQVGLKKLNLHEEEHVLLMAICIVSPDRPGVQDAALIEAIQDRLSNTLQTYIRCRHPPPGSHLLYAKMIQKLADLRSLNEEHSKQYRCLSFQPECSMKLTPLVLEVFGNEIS
Summary of the method: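 In VDR-bla cells, compound-induced beta-lactamase expression is quantified by FRET substrate fluorescence. Treatment lasts 16 h at 37C; substrate develops 2 h at room temperature.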

[8] = target: Vitamin D3 receptor (Homo sapiens) (UniProt P11473); assay: qHTS assay to identify small molecule antagonists of the vitamin D receptor (VDR) signaling pathway (AID 743223; active means well fitted inhibition curve with a large enough effect in the signal ratio in the repeat runs, not every such curve was filed as active; the % refers to the signal ratio; further: on the % scale 0 is the no-effect control and ±100 the full control effect)
Summary of the method: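 Inhibition of agonist-driven VDR signalling is scored in VDR-bla cells: 3 nM final 1alpha,25-dihydroxyvitamin D3 plus compound, 16 h at 37C, then beta-lactamase detection by FRET substrate fluorescence after 2 h.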

[9] = qHTS assay to identify small molecule agonists of the vitamin D receptor (VDR) signaling pathway - cell viability counter screen (AID 743224; active means well fitted curve in the direction sought with a large enough effect in the repeat runs; an effect the other way counts as inactive or inconclusive; further: series mostly up to about 63 µM; on the % scale 0 is the no-effect control and ±100 the full control effect; nearly all actives have a fitted effect of over 50% in size)
Summary of the method: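 Plated VDR-bla cells (4 h, 37C) received compound, incubated 16 h, then LiveBLAzer substrate 2 h RT; CellTiter-Glo added afterwards, luminescence read at 30 min.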

[10] = qHTS assay to identify small molecule antagonists of the vitamin D receptor (VDR) signaling pathway - cell viability counter screen (AID 743225; active means well fitted curve in the direction sought with a large enough effect in the repeat runs; an effect the other way counts as inactive or inconclusive; further: on the % scale 0 is the no-effect control and ±100 the full control effect; nearly all actives have a fitted effect of over 50% in size)
Summary of the method: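 Compounds were pinned onto VDR-bla HEK 293T cells together with 1-alpha,25-dihydroxyvitamin D3 at 3 nM final. After 16 h at 37C and 5% CO2 plus the reporter readout, cell viability was measured by CellTiter-Glo luminescence (30 min, room temperature).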

[11] = qHTS assay to identify small molecule agonists of the NFkB signaling pathway (AID 1159509; active means well fitted curve in the direction sought with a large enough effect in the signal ratio in the repeat runs, not every such curve was filed as active; the % refers to the signal ratio)
Summary of the method: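 NFkB-bla ME-180 cells with a beta-lactamase reporter under an NF-kB response element were plated overnight, treated with compounds in DMSO for 5 hr at 37 C, then loaded with FRET substrate for 1.5 hr at room temperature.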

[12] = qHTS assay to identify small molecule agonists of the NFkB signaling pathway - cell viability counter screen (AID 1159515); further: series mostly up to about 61 µM; on the % scale 0 is the no-effect control and ±100 the full control effect; nearly all actives have a fitted effect of over 55% in size
Summary of the method: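 Using the same wells as the NFkB reporter read, ME-180 NFkB-bla cells given compounds for 5 hr were assessed for viability via CellTiter-Glo, with luminescence taken after a 30 min room-temperature incubation.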

[13] = qHTS assay to identify small molecule agonists of the endoplasmic reticulum stress response signaling pathway (AID 1159516; active means well fitted activation curve with a large enough effect in the signal ratio in the repeat runs, not every such curve was filed as active; the % refers to the signal ratio; further: on the % scale 0 is the no-effect control and ±100 the full control effect)
Summary of the method: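 An ESRE-bla HeLa cell assay: compounds were pin-transferred from DMSO onto overnight-plated cells and left 5 hr at 37 C. Substrate was then loaded for 2 hr at room temperature before reading fluorescence at 460 nm and 530 nm.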

[14] = qHTS assay to identify small molecule agonists of the endoplasmic reticulum stress response signaling pathway - cell viability counter screen (AID 1159517)
Summary of the method: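 Luminescence readout: CellTiter-Glo, 30 min RT, same wells as the ESRE-bla reporter read. HeLa ESRE-bla, 1,500 cells/well, o/n 37 C; cpd 5 hr 37 C/5% CO2.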

[15] = qHTS assay to identify small molecule antagonists of the retinoid-related orphan receptor gamma (ROR-gamma) signaling pathway - cell viability counter screen (AID 1159520; active means well fitted curve in the direction sought with a large enough effect in the repeat runs; an effect the other way counts as inactive or inconclusive)
Summary of the method: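 Tet-on ROR gamma CHO cells (1,000/well) were plated 4 hr, given compounds in DMSO for 2 hr at 37 C, then induced with 1 uM final doxycycline for 16 hr. Viability was read as ATP by CellTiter-Glo luminescence after 30 min.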

[16] = target: Nuclear receptor ROR-gamma (Homo sapiens) (UniProt P51449); assay: qHTS assay to identify small molecule antagonists of the retinoid-related orphan receptor gamma (ROR-gamma) signaling pathway (AID 1159521; active means well fitted curve in the direction sought with a large enough effect in the repeat runs; an effect the other way counts as inactive or inconclusive)
Summary of the method: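 Test compounds were applied to Tet-on RORγ CHO cells 2 h ahead of doxycycline hyclate (1 uM final). Luciferase reporter activity was quantified by luminescence after 16 h at 37 C and 5% CO2.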

[17] = qHTS assay to identify small molecule agonists of the AP-1 signaling pathway - cell viability counter screen (AID 1159525); further: nearly all actives have a fitted effect of over 55% in size
Summary of the method: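 ME-180 AP-1-bla, 2500 cells/well, Opti-MEM + 0.5% dialyzed FBS; overnight 37 °C; cpd 15-pt titration, 5 h 37 °C; CellTiter-Glo 30 min RT; luminescence read; normalised to TOAB and DMSO controls.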

[18] = qHTS assay to identify small molecule agonists of the AP-1 signaling pathway (AID 1159526); further: on the % scale 0 is the no-effect control and ±100 the full control effect
[19] = qHTS assay to identify small molecule agonists of the farnesoid-X-receptor (FXR) signaling pathway - cell viability counter screen (AID 743218; active means well fitted curve in the direction sought with a large enough effect in the repeat runs; an effect the other way counts as inactive or inconclusive; further: on the % scale 0 is the no-effect control and ±100 the full control effect; nearly all actives have a fitted effect of over 45% in size)
Summary of the method: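 Parallel cytotoxicity test: compound-treated (16 h, 37 C) HEK 293T FXR-bla reporter cells were lysed with CellTiter-Glo and luminescence recorded.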

[20] = qHTS assay to identify small molecule agonists of the peroxisome proliferator-activated receptor delta (PPARd) signaling pathway - cell viability counter screen (AID 743211; active means well fitted curve in the direction sought with a large enough effect in the repeat runs; an effect the other way counts as inactive or inconclusive; further: on the % scale 0 is the no-effect control and ±100 the full control effect; nearly all actives have a fitted effect of over 55% in size)
Summary of the method: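 In the same wells used for beta-lactamase reporter measurement, cytotoxicity is scored by CellTiter-Glo. HEK293H PPARd-bla cells receive compound for 17 h at 37C following a 5 h settling period.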

CCOC(=O)Cn1c(=O)sc2cccc(Cl)c21
inactive: outcome [1] | Potency [2] | outcome [3] | outcome [4] | outcome [5] | Potency [6] | outcome [7] | outcome [8] | outcome [9] | outcome [10] | outcome [11] | outcome [12] | outcome [13] | outcome [14] | Potency [15] | Potency [16] | outcome [17] | Potency [18]

C=CCn1c(=O)n([C@@H]2O[C@H](CO)[C@@H](O)[C@H]2O)c2nc(N)[nH]c(=O)c21
inactive: Potency [2] | outcome [4] | outcome [19] | outcome [5] | Potency [6] | outcome [9] | outcome [10] | outcome [11] | outcome [12] | outcome [13] | outcome [14] | Potency [15] | Potency [16] | outcome [17] | Potency [18]

Nc1ccc2cc(S(=O)(=O)O)ccc2c1
inactive: outcome [1] | Potency [2] | outcome [3] | outcome [4] | outcome [19] | outcome [5] | Potency [6] | outcome [7] | outcome [8] | outcome [9] | outcome [10] | outcome [11] | outcome [12] | outcome [13] | outcome [14] | Potency [15] | Potency [16] | outcome [17] | Potency [18]

NS(=O)(=O)c1cc2c(cc1Cl)NC(CSCc1ccccc1)=NS2(=O)=O
inactive: outcome [1] | Potency [2] | outcome [3] | outcome [4] | Potency [6] | outcome [7] | outcome [8] | outcome [9] | outcome [10] | outcome [11] | outcome [12] | outcome [13] | outcome [14] | Potency [15] | Potency [16] | outcome [17] | Potency [18]

C1CCCCCCCCCCC1
inactive: outcome [1] | Potency [2] | outcome [19] | Potency [6] | outcome [7] | outcome [8] | outcome [9] | outcome [10] | outcome [11] | outcome [12] | outcome [13] | outcome [14] | activity, negative = cytotoxicity [15] 0.201% [at 19 µM] | activity change, negative = inhibition [16] -5.57% [at 19 µM] | viability change, negative = cytotoxic [17] 0.327% [at 15.8 µM] | activation [18] -0.287% [at 15.8 µM]

NC(=S)Nc1cccc2ccccc12
inactive: activation [1] -6.49% [at 5.95 µM] | viability change, negative = cytotoxic [2] 5.98% [at 6.26 µM] | ratio activity, negative = inhibition [3] -0.221% [at 6.26 µM] | viability change, negative = cytotoxic [19] 18.3% [at 5.95 µM] | activity change, negative = cytotoxicity [6] 8.25% [at 5.95 µM] | activation [7] 4.28% [at 6.01 µM] | activity change, negative = inhibition [8] -15.5% [at 6.95 µM] | activity change, negative = cytotoxicity [9] 6.68% [at 5.95 µM] | viability change, negative = cytotoxic [10] -0.0846% [at 6.95 µM] | activation [11] -0.909% [at 6.95 µM] | activity, negative = cytotoxic [12] -2.24% [at 6.95 µM] | activation [13] -3.75% [at 6.95 µM] | activity change, negative = cytotoxicity [14] 2.64% [at 6.95 µM] | activity, negative = cytotoxicity [15] 13.1% [at 8.39 µM] | activity change, negative = inhibition [16] 10.3% [at 8.39 µM] | viability change, negative = cytotoxic [17] -1.31% [at 6.97 µM] | activation [18] -4.57% [at 6.97 µM]

COC(=O)[C@H]1[C@H]2C[C@@H]3c4[nH]c5cc(OC)ccc5c4CCN3C[C@H]2C[C@@H](OC(=O)COc2ccc(OC)cc2)[C@@H]1OC
inactive: Potency [20] | Potency [6] | outcome [9] | outcome [10] | outcome [11] | outcome [12] | outcome [13] | outcome [14] | Potency [15] | Potency [16] | outcome [17] | Potency [18]

CCO[Si](CCCN=C=O)(OCC)OCC
inactive: outcome [1] | Potency [2] | outcome [3] | outcome [19] | Potency [6] | outcome [7] | outcome [8] | outcome [9] | outcome [10] | outcome [11] | outcome [12] | outcome [13] | outcome [14] | Potency [15] | Potency [16] | outcome [17] | Potency [18]

CN1[C@@H]2CC[C@H]1CC(NC(=O)n1c(=O)[nH]c3ccccc31)C2 (stereo not given in full)
inactive: outcome [1] | Potency [2] | outcome [3] | outcome [19] | outcome [5] | Potency [6] | outcome [7] | outcome [8] | outcome [9] | outcome [10] | outcome [11] | outcome [12] | outcome [13] | outcome [14] | Potency [15] | Potency [16] | outcome [17] | Potency [18]

CCCCCCCCCCCl
inactive: outcome [1] | Potency [2] | outcome [3] | outcome [4] | Potency [6] | outcome [7] | outcome [8] | outcome [9] | outcome [10] | outcome [11] | outcome [12] | outcome [13] | outcome [14] | Potency [15] | Potency [16] | outcome [17] | Potency [18]

C=CCSCC1Nc2cc(Cl)c(S(N)(=O)=O)cc2S(=O)(=O)N1 (stereo not given)
inactive: outcome [1] | outcome [3] | outcome [4] | outcome [19] | outcome [5] | Potency [6] | outcome [7] | outcome [8] | outcome [9] | outcome [10] | outcome [11] | outcome [12] | outcome [13] | outcome [14] | Potency [15] | Potency [16] | outcome [17] | Potency [18]

CCOC(=O)Nc1ccc2c(c1)N(C(=O)CCN1CCOCC1)c1ccccc1S2
inactive: outcome [1] | Potency [2] | outcome [19] | outcome [7] | outcome [9] | outcome [10] | outcome [11] | outcome [12] | outcome [13] | outcome [14] | Potency [15] | Potency [16] | outcome [17] | Potency [18]

CC(C)COC(=O)C(C)C
inactive: outcome [1] | Potency [2] | outcome [3] | outcome [4] | outcome [19] | outcome [5] | Potency [6] | outcome [7] | outcome [8] | outcome [9] | outcome [10] | outcome [11] | outcome [12] | outcome [13] | outcome [14] | Potency [15] | Potency [16] | outcome [17] | Potency [18]

Nc1cc(N)cc(C(=O)O)c1
inactive: Potency [20] | outcome [1] | Potency [2] | outcome [3] | outcome [4] | outcome [5] | Potency [6] | outcome [7] | outcome [8] | outcome [9] | outcome [10] | outcome [12] | outcome [13] | outcome [14] | Potency [15] | Potency [16] | outcome [17] | Potency [18]

N#CCN(CC#N)CCN(CC#N)CC#N
inactive: outcome [1] | Potency [2] | outcome [3] | Potency [6] | outcome [7] | outcome [8] | outcome [9] | outcome [10] | outcome [11] | outcome [12] | outcome [13] | Potency [15] | Potency [16] | outcome [17] | Potency [18]
